# Experimental data taken from ChEMBL document CHEMBL3988442, “University of Dundee, Small-Polar-MMV Screening Library” (2021).
# “And” between values parts separate entries of the source, which are not always exact repeats. Equal entries are not always repeated. For part of these data: Measured potencies and affinities stand elsewhere.
# Columns and labels:
# Design in all cases: scale not given: direction of the effect not stated beside the values
# [1] = target: Protein translocase subunit SecA (Escherichia coli (strain K12)) (UniProt P10408); assay: Assay to Identify E. coli SecA ATPase Inhibitors; assay type: functional; conditions: 30 µM
# [2] = target: T1, Ubiquitin-activating enzyme e1, putative (Leishmania donovani (strain BPK282A1)) (UniProt E9BSI1); assay: Leishmania donovani Ubiquitin Activating Enzyme (LdE1); assay type: functional; conditions: 30 µM
# T1 sequence (whole entry): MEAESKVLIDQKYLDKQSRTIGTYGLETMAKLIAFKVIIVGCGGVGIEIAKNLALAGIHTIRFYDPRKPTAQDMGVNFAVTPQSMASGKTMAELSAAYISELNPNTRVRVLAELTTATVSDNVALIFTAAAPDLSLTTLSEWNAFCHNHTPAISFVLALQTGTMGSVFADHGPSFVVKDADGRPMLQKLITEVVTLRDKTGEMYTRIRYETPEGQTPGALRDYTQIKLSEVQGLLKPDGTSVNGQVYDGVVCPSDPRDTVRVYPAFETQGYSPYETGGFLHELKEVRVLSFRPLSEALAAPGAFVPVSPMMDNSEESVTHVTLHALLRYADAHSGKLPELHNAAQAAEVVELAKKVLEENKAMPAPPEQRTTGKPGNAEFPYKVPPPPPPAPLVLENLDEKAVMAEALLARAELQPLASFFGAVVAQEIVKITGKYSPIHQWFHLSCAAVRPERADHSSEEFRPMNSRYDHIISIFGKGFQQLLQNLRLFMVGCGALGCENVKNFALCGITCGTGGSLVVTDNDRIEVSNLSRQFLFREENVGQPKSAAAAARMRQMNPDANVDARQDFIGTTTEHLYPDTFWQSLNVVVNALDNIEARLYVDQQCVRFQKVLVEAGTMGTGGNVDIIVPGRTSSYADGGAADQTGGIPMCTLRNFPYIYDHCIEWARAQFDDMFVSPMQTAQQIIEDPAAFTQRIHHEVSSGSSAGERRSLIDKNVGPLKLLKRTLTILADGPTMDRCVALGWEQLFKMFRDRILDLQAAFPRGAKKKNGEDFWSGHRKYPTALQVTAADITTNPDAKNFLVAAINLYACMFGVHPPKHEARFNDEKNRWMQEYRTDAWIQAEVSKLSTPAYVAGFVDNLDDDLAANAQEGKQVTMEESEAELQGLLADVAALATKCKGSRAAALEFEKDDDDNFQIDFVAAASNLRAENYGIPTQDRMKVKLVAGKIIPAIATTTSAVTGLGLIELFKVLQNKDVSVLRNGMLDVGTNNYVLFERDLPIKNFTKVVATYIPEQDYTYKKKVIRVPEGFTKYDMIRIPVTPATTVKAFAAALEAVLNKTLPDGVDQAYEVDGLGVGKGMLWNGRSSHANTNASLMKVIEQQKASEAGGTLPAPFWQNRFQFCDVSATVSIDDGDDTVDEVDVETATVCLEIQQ
# [3] = target: AMP-activated protein kinase, AMPK (Homo sapiens) (UniProt P54646+O43741+P54619+Q9UGJ0+Q9Y478+Q13131+Q9UGI9); assay: AMP-dependent Kinase enzyme assay. An in vitro enzyme assay that detects ADP turnover that is directly proportional to AMPK activity. This uses naive AMPK that is activated during the assay with MK-8722; assay type: functional; conditions: 30 µM
# [4] = target: Sialic acid-binding Ig-like lectin 9 (Homo sapiens) (UniProt Q9Y336); assay: Hs-Siglec9 ALPHAscreen SOP 20170721; conditions: 10 µM
# Trypanosoma cruzi = assay: Trypanosoma cruzi phosphomannomutase and mannose-1-phosphate guanylyltransferase assay; assay type: functional; conditions: 10 µM
# [5] = target: T2, Arginase-2, mitochondrial (Homo sapiens) (UniProt P78540); assay: in vitro enzyme assay to detect the production of urea directly proportional to the activity of Arginase II; assay type: functional; note: in the data most compounds retested in dose-response had high values
# T2 sequence (whole entry): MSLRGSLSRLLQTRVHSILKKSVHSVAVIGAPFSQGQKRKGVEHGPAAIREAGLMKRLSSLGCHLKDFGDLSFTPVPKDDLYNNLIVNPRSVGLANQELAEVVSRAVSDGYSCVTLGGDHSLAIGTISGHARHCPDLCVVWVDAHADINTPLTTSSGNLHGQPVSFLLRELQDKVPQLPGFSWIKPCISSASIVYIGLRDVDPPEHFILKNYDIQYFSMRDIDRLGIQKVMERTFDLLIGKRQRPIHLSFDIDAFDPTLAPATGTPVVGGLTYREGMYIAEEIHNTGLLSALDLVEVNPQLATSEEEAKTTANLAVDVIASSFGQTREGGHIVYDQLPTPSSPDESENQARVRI
# [6] = target: T3, Proteasome subunit beta (Trypanosoma cruzi) (UniProt O96673); assay: Trypanosoma cruzi proteasome chymotrypsin-like activity (TcProtChymo) assay.; note: in the data most compounds retested in dose-response had high values; assay type: functional; conditions: 9.37 µM
# T3 sequence (whole entry): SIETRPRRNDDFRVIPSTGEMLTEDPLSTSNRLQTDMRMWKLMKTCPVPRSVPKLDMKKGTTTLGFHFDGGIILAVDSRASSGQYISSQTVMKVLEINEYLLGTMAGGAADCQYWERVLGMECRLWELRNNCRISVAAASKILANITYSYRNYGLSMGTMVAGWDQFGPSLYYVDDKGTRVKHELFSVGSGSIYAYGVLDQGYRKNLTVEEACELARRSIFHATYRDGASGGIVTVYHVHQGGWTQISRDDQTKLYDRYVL
# Homo sapiens = species on record: Homo sapiens; assay: To identify inhibition of the IFN signalling (Jak-Stat) pathway via expression of an eGFP reporter gene under the control of an IFN-stimulated response element (ISRE) containing MxA promoter.; assay type: functional; conditions: 30 µM
# [7] = target: T4, Tyrosyl-tRNA synthetase, putative (Trypanosoma cruzi (strain CL Brener)) (UniProt Q4DSP6); assay: Trypanosoma cruzi tyrosyl tRNA synthetase (TcYRS) _High Tyrosine SOP; assay type: functional; conditions: 30 µM; note: in the data most compounds retested in dose-response had high values
# T4 sequence (whole entry): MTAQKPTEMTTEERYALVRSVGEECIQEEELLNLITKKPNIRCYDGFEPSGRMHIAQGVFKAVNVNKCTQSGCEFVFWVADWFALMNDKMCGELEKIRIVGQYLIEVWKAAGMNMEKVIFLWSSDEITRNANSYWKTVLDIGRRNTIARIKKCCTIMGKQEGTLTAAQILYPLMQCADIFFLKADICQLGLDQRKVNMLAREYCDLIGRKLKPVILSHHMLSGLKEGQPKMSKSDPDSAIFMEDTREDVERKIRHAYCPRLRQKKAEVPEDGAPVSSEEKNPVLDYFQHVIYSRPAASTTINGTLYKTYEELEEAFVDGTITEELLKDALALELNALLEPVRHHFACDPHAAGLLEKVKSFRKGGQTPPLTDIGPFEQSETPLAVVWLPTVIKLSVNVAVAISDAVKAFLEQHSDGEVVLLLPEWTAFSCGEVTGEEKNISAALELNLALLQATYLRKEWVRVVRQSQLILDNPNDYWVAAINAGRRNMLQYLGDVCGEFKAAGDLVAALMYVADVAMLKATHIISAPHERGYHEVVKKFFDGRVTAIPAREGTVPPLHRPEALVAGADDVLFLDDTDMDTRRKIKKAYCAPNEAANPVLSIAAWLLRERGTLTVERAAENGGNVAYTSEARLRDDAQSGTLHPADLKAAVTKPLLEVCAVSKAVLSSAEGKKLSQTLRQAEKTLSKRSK
# [8] = target: T4, Tyrosyl-tRNA synthetase, putative (Trypanosoma cruzi (strain CL Brener)); assay: Trypanosoma cruzi tyrosyl tRNA synthetase (TcYRS) SOP; assay type: functional; conditions: 30 µM
# [9] = target: Chromo domain-containing protein 1 (Saccharomyces cerevisiae (strain ATCC 204508 / S288c) (Baker's yeast)) (UniProt P32657); assay: ScCHD-1 Enzyme Inhibition Assay; assay type: functional; conditions: 30 µM; note: in the data most compounds retested in dose-response had high values
# N/A = assay: Trypanosoma cruzi proteasome luciferase counter-screen; assay type: functional; conditions: 9.37 µM
# Chromo domain-containing protein 1 (Saccharomyces cerevisiae (strain ATCC 204508 / S288c) (Baker's yeast)), sequence (P32657 whole entry, the tested form may be a part): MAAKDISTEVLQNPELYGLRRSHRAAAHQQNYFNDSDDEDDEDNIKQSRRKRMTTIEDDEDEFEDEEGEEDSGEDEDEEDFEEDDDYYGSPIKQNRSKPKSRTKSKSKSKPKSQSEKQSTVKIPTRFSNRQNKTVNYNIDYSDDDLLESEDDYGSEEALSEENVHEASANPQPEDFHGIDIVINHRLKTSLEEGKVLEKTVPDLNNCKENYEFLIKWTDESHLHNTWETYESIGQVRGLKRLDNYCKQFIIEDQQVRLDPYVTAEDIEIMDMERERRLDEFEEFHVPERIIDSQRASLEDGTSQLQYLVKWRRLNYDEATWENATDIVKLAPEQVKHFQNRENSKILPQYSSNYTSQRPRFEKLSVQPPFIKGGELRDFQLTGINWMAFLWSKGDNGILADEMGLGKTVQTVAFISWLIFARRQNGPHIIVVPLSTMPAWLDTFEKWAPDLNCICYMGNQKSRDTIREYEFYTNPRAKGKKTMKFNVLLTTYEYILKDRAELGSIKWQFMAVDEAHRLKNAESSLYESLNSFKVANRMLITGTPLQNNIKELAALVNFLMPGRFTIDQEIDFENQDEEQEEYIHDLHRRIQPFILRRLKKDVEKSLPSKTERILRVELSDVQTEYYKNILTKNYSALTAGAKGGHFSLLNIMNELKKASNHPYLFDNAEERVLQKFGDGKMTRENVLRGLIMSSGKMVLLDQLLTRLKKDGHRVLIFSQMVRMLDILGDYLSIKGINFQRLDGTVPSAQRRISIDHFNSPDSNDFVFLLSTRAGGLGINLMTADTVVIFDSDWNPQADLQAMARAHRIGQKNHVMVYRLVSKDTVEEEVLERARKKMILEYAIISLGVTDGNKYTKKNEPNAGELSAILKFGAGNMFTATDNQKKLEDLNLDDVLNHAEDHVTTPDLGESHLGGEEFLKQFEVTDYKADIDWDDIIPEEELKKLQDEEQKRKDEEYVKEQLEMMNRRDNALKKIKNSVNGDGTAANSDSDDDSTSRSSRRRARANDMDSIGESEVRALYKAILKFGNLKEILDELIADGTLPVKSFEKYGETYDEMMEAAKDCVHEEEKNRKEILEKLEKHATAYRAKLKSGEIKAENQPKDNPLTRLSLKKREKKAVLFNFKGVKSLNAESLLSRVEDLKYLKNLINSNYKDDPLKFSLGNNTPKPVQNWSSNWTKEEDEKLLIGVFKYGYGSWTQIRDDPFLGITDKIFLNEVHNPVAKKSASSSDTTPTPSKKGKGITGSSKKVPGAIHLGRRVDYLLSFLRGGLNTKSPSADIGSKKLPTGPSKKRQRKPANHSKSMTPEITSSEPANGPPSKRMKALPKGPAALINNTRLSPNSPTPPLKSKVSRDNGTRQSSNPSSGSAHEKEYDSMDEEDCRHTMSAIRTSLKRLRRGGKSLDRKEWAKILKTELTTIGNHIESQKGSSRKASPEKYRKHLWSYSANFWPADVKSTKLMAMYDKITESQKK
# Sialic acid-binding Ig-like lectin 9 (Homo sapiens), sequence (Q9Y336 whole entry): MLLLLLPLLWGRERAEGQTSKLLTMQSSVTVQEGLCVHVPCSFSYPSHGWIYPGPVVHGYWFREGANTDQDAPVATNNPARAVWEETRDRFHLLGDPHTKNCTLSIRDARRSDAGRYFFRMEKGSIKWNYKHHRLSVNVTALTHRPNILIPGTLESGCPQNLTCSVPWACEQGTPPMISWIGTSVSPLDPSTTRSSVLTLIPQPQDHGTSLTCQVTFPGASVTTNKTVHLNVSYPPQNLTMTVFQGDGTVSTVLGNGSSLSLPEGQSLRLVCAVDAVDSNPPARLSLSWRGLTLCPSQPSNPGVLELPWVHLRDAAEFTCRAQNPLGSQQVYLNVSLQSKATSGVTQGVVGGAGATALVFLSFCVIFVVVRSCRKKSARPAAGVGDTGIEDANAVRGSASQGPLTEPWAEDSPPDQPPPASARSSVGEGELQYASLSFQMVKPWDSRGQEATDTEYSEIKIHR
# Protein translocase subunit SecA (Escherichia coli (strain K12)), sequence (P10408 whole entry): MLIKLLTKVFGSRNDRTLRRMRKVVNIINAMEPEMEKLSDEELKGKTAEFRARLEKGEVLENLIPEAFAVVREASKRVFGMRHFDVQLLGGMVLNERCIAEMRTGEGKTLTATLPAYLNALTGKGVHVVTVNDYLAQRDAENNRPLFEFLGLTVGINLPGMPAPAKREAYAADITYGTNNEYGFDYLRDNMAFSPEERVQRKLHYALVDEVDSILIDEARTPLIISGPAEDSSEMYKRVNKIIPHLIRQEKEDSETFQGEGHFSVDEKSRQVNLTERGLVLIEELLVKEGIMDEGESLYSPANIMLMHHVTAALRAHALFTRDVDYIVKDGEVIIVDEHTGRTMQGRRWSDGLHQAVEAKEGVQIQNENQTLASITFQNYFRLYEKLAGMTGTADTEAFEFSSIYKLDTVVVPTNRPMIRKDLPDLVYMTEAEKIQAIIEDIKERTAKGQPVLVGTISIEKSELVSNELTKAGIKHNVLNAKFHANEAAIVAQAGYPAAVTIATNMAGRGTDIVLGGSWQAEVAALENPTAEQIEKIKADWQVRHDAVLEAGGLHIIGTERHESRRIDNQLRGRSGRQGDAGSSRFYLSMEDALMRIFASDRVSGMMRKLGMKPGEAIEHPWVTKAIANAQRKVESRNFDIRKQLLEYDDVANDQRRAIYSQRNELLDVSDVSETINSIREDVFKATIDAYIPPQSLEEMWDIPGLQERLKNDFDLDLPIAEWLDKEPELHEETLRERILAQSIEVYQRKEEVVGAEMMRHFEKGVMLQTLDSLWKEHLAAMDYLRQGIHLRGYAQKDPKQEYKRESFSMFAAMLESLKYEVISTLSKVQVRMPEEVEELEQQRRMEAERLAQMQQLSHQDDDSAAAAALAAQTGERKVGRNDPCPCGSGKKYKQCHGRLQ
SMILES,Percent Effect [1] [%],Percent Effect [2] [%],Percent Effect [3] [%],Percent Effect [4] [%],Percent Effect (Trypanosoma cruzi) [%],Percent Effect ([5]; 30 µM) [%],Percent Effect ([5]; 33.3 µM) [%],Percent Effect [6],Percent Effect (Homo sapiens) [%],Percent Effect [7] [%],Percent Effect [8] [%],Percent Effect [9] [%],Percent Effect (N/A)
Cc1ccc([C@@H]2CN(S(=O)(=O)c3cccs3)C[C@H]2N(C)C)cc1,-5.74,2.7,-3.82,22.9,2.25,-0.54,-0.744,0.944%,22.4,3.23,13.6,-3.75,–
Cc1nn(CCO)c(C)c1CNC1CCC(C)(C)c2ccccc21 (configuration not stated),-3.92,8,-5.82,14.7,7.3,2.7,9.38,9.42%,23.6,1.64,13.6,-6.8,–
Cc1ccc([C@@H]2CN(S(=O)(=O)C(C)C)C[C@H]2N(C)C)cc1,-6.03,13.5,-2.84,23.9,7.33,-14.6,4.22,-0.258%,-1,3.23,18.5,-8.94,–
CCOCCCn1c(NC(=O)c2scnc2C)nc2ccccc21,-9.29,-5.2,-17.4,23.1,11.1,–,4.27,92.3% and 90% and 93.7%,68.6,7.77,21.9,72.8,69.6% and 70.1%
CN(Cc1ccccn1)C(=O)[C@]12COC[C@H]1CN(Cc1cnn(C)c1)C2,-1.75,2.67,0.223,6.55,1.16,5.95,-52.5,3.93%,-7.69,2.08,7.5,-8.12,–
O=C(O)c1ccc(F)c(S(=O)(=O)Nc2ccc(-n3cccn3)c(Cl)c2)c1,-5.92,-2.67,-7.61,-0.566,-2.63,–,0,16.3% and 16.5% and 41.1%,-13.3,-1.64,1.24,-4.16,15.6% and 20.6%
CCn1c(Nc2ccccc2OC)nc2c(C)nn(C)c2c1=O,-1.82,6.67,3.08,-2.73,-6.88,-9.19,-4.4,16.3%,10.6,8.47,10.3,-10.1,–
COc1cccc(-c2nc(C)c(C(=O)N[C@@H](C)C(=O)O)s2)c1,-0.174,12,-0.167,-2.7,-2.36,–,-12.5,77.2% and 81.5% and 84.7%,5.55,9.52,12.8,-7.59,56.5% and 53.9%
Cc1nc(CN2CCCC(N(C)Cc3cscn3)C2)no1 (configuration not stated),-5.04,5.2,-1.86,-3.2,7.54,–,-6.11,40.2% and 44.8% and 59.4%,17.1,3.81,11.8,-17.6,16.1% and 22%
Cn1cc(-c2cnc(N3CCOCC3)nc2)cc1C(=O)O,-3.79,5.41,2.15,1.49,5.08,–,18.3,100% (2×) and 98.7%,5.61,5.94,11,-7.1,97.4% and 97.5%
Cc1cc(C2CCCN(C(=O)c3c(C)noc3C)C2)n[nH]1 (configuration not stated),-3.57,2.63,9.83,9.23,0.292,–,-20.1,16.6% and 37.9% and 18.8%,-5.01,7.45,7.79,-1.42,18% and 16.2%
Cc1ccc(-c2nc(CN3CCC(C(=O)N(C)C)CC3)cs2)o1,-3.42,-1.27,-1.3,-4.8,-0.103,–,-1.94,38.5% and 41.6% and 46.1%,21.9,12.5,22.8,-29.5,21.6% and 19.9%
Cc1ccc(NCc2cncc3c2CCN(C(=O)C2CC=CC2)C3)nn1,-0.965,5.33,-0.665,8.87,1.74,–,-24.9,30.2% and 30.4% and 33.3%,-6.99,13.5,32.5,-6.63,16.9% and 15.1%
c1ccc2sc(N3CCOC(Cn4cccn4)C3)nc2c1 (configuration not stated),-6.09,13.5,-6.61,25.1,4.25,–,-6.41,38.1% and 31.4% and 25.9%,17.4,8.37,25.9,-17.7,10.8% and 13.7%
c1cc(OCc2ccc3c(c2)OCO3)ccc1CNC1CC1,7.84,0,0.713,-11.4,-6.91,–,-18.9,97.3% and 98.3% and 97.4%,14.4,-2.13,0,38.5,85.2% and 85%
COc1cccc(C(=O)NCC(O)c2cccs2)c1 (configuration not stated),-3.69,11,7.67,3.99,6.46,–,0,34.1% and 33.9% and 40.3%,-9.23,7.53,17.5,-3.59,6.45% and 13%
